According to PubChem BioAssay AID488975 (Johns Hopkins Ion Channel Center, 2010):
About 2,600 (0.84%) of roughly 310,000 compounds were called active.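 The calls were made as follows: active = B-score over 3 SD under the library average, and starting fluorescence ratio not unusually high; inactive = the rest.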 Only a selection was taken, and actives are over-represented in it overall.

Biological target: High affinity choline transporter 1 (Homo sapiens) (UniProt Q9GZV3)
Test: inhibitors of human choline transporter CHT (AID 488975);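 as to B-score: choline stimulus applied at its EC90 after an EC20 pre-addition; B-score computed on integrated fluorescence ratio after choline addition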
Conditions: CHT-expressing cells, membrane potential dye, choline response, at 10 µM; active compounds read low

Sequence of High affinity choline transporter 1 (Homo sapiens) (Q9GZV3 whole entry, looked up): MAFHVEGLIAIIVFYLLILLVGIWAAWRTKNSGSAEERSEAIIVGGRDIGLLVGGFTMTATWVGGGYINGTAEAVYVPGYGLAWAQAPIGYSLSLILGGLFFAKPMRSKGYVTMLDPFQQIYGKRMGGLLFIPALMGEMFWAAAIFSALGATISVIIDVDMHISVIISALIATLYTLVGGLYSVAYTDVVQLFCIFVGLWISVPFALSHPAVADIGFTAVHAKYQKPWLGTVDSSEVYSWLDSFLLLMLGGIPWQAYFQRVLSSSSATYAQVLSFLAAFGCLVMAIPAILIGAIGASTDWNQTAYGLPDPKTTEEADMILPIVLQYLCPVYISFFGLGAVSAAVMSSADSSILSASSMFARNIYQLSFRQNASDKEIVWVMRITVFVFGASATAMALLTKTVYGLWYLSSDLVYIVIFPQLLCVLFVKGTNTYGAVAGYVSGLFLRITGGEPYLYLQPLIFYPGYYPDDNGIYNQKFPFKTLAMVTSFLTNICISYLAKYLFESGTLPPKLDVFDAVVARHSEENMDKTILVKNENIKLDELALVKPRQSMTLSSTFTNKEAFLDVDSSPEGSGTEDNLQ

Compound | B-score
COC(=O)[C@@]12CCCN1[C@H](c1ccc(-c3ccc(F)cc3)c(OC)c1)[C@H]1C(=O)N(C)C(=O)[C@H]12 | inactive
Cc1ccc(-c2nn(-c3ccccc3)cc2/C=C/C(=O)Nc2cccc(S(N)(=O)=O)c2)cc1 | inactive
COc1ccccc1N(C)S(=O)(=O)c1ccc(Cl)c(C(=O)Nc2ccncc2)c1 | inactive
Cc1sc2nc(CSCC(=O)NC3CCCCC3)[nH]c(=O)c2c1C | inactive
Cc1ccc(NNC(=O)c2cccs2)cc1Cl | -4.98 (active)
CCC1Nc2ncnc(N3CCN(c4ccccc4)CC3)c2N(Cc2ccc(Cl)cc2)C1=O (centres undefined) | inactive
NC(=O)c1ccc(CN2CCC(Cc3ccccc3)CC2)cc1 | inactive
CSc1nnc(NC(=O)c2nc(S(=O)(=O)Cc3ccc(C)cc3)ncc2Cl)s1 | inactive
CCOCCCN(C)C1CCN(C(=O)c2oc3ccccc3c2NC(=O)Cc2cccc([N+](=O)[O-])c2)CC1 | inactive
COc1ccc(NC(=O)CN2C(=O)CSc3ccc(S(=O)(=O)N4CCC(C)CC4)cc32)cc1 | inactive
S=C(Nc1cccc(Cl)c1)Nc1ccc2cn[nH]c2c1 | inactive
Cc1ccc(C(=O)C(C)OC(=O)Cc2n[nH]c(=O)c3ccccc23)cc1C (centres undefined) | inactive
C/C(=N\N=C(N)N)c1ccc(Cl)cc1 | -9.9 (active)
OCC[C@H]1C[C@@H](O)[C@H](O)[C@@]2(OCCc3ccccc32)O1 | inactive
CCC(C)c1ccc(NC(=S)NCc2ccccn2)cc1 (centres undefined) | -9.17 (active)
O=C(NCc1ccco1)C(=O)c1cn(CC(=O)N2CCCCCC2)c2ccccc12 | inactive
CCOC(=O)N1CCN(C(=O)c2ccc(S(=O)(=O)Nc3cccc(C(F)(F)F)c3)cc2)CC1 | inactive
Cc1cccc(N(C)C(=O)CN2C(=O)COc3ccc(S(=O)(=O)N4CCCCCC4)cc32)c1 | -6.38 (active)
Cn1cccc1/C=C1\SC(=S)N(NC(=O)c2ccc(Cl)cc2)C1=O | inactive
O=C(NCCCN1CCCC1=O)c1ccc(S(=O)(=O)Nc2ccccc2)cc1 | inactive
CCC(C)NC(=O)Cn1nc(C(F)(F)F)c2c1CCC2 (centres undefined) | inactive
CN(C)c1ccc(CNC(=O)CN2C(=O)COc3ccc(S(=O)(=O)N4CCCC4)cc32)cc1 | inactive
Cc1nn(C)c(C)c1NS(=O)(=O)c1ccc(OC(F)(F)F)cc1 | inactive
CCCCn1c(N)c(N(CCC(C)C)C(=O)CC2OC(=O)c3ccccc32)c(=O)[nH]c1=O (centres undefined) | inactive
Cc1cccc(C)c1NC(=O)c1ccc(CN2CCc3ccccc3C2)cc1 | -5.84 (active)
COc1cc(C2C(C(=O)c3cccs3)=C(O)C(=O)N2CCN2CCOCC2)ccc1OCCC(C)C (centres undefined) | inactive

Compound | B-score
CCc1ccccc1N1CN(Cc2ccco2)CNC1=S | -5.54 (active)
CCN(CC(=O)Nc1cccc(S(=O)(=O)N2CCCCC2)c1)Cc1ccccc1 | inactive
CC(=O)Nc1nc2c(s1)C(=O)NCC(C)(C)C2 | -5.07 (active)
O=C1c2ccccc2C(=O)c2c1cccc2N1CCN(C/C=C/c2ccccc2)CC1 | inactive
NC1=NC(c2ccc([N+](=O)[O-])cc2)N(c2ccc(F)cc2)C(N)=N1 (centres undefined) | inactive
CC(C(=O)NC1CCS(=O)(=O)C1)N1C(=O)/C(=C/c2ccc(Cl)cc2)SC1=S (centres undefined) | -8.07 (active)
COC(=O)CN1C(=S)N(c2ccccc2)C(=O)C1CC(=O)Nc1ccc(Cl)cc1 (centres undefined) | inactive
CC(NC(=O)c1ccccc1F)c1cccc2ccccc12 (centres undefined) | inactive
O=C(O)C1C2C=CC(C2)C1C(=O)NCc1ccccc1 (centres undefined) | inactive
CCc1ccc(OC(C)C(=O)Nc2ccc(S(=O)(=O)Nc3cc(C)on3)cc2)cc1 (centres undefined) | inactive
O=C(Cc1c[nH]c2ccccc12)OCCOC(=O)Cc1c[nH]c2ccccc12 | inactive
O=C(c1ccc(F)cc1)N1CCC(C(=O)N2CCN(S(=O)(=O)c3ccccc3Br)CC2)CC1 | inactive
O=C(CCc1ccccc1)NNC(=O)c1ccc(Br)cc1 | inactive
COCc1c(C(=O)N/N=C\c2cccnc2)nnn1-c1nonc1N | inactive
CCN(CC)c1ccc(/C=N/Nc2nc(C)cc(C)n2)c(O)c1 | inactive
CCn1c(SCC(=O)Nc2ccc(OC)c(OC)c2)nnc1-c1c[nH]c2ccccc12 | inactive
CC(Oc1ccc(Br)cc1)C(=O)NCC(c1ccco1)N1CCCCC1 (centres undefined) | inactive
CCCCn1c(N)c(N(CC(C)C)C(=O)c2ccc(-n3c(C)ccc3C)cc2)c(=O)[nH]c1=O | inactive
Cc1ccc2nc(Nc3ccccc3O)nc(-c3ccccc3)c2c1 | inactive
C/C(=N\NC(N)=S)c1ccncc1 | inactive
COc1ccc(C(=O)NNC(=S)NC(=O)c2ccccc2)cc1 | -5.26 (active)
Cc1cc(/C=C2/NC(=O)NC2=O)c(C)n1-c1cccnc1 | inactive
O=[N+]([O-])c1ccc(O)c(/C=N/Nc2ccccc2[N+](=O)[O-])c1 | inactive
COc1ccc(C(=O)NC(=S)NNC(=O)c2c(-c3ccccc3)noc2C)cc1 | inactive
COc1ccc(C(=O)NC2CC2)cc1OC1CCN(Cc2cnn(C)c2)CC1 | inactive
CC(=O)c1ccc(Oc2cc(C)nc(-n3nc(C)cc3C)n2)cc1 | -5.97 (active)

Compound | B-score
Cc1ccnc(NC(=O)c2ccco2)n1 | inactive
Cc1ccc2c(C)c(C(=O)N3CCN(c4ccncc4)CC3)oc2c1C | inactive
Cc1ccc(S(=O)(=O)NCCC(=O)OCC(=O)N(C)c2ccccc2)cc1 | inactive
O=C(c1cc(-c2ccco2)nc2ccccc12)N(Cc1nnc(-c2ccc(Cl)cc2)o1)C1CC1 | inactive
O=C(NCCCn1ccnc1)Nc1ccc(Cl)cc1Cl | inactive
O=S(=O)(NCCc1csc(-c2ccccc2)n1)c1cccnc1 | inactive
COc1ccccc1OCCCCCCN1CCN(C)CC1 | inactive
CCOc1ccccc1Nc1ccc2nonc2c1[N+](=O)[O-] | -6.62 (active)
CCCCN(C(=O)CSCC(=O)Nc1ccc(OC)cc1)c1c(N)n(CCC)c(=O)[nH]c1=O | inactive
O=C(Nc1ncccc1O)c1ccc(S(=O)(=O)N2CCCC2)cc1 | inactive
O=C(CCNC(=O)c1ccc(Br)cc1)Nc1cccc(S(=O)(=O)N2CCCCC2)c1 | inactive
Cc1cccc(NC(=O)c2cccc(S(=O)(=O)N3CCCC3)c2)n1 | inactive
Cc1cccc(C(=O)NCCCN2CCCC2=O)c1 | inactive
COc1ccc(OCCC(=O)c2ccc(OC)cc2)cc1 | inactive
O=[N+]([O-])c1ncc(Br)cc1Nc1ccccc1 | inactive
O=C(O)/C=C/c1cn(-c2ccccc2)nc1-c1cccs1 | inactive
CC(=O)C1C(c2ccc(Cl)cc2)NC(=O)NC1(O)C(F)(F)F (centres undefined) | inactive
OCCCNc1nccc(-c2cc(Nc3cccc(Cl)c3)ncn2)n1 | inactive
CCOC(=O)C1CCN(C(=O)COC(=O)C2CCN(S(=O)(=O)c3ccc4c(c3)OCCO4)CC2)CC1 | inactive
COc1ccc(/C=C2\SC(=S)N(CCC(=O)Nc3ccccn3)C2=O)cc1OC | inactive
Cn1c(=N)n(CC(O)c2ccccc2)c2ccccc21 (centres undefined) | inactive
CCCCn1c(N)c(N(CC(C)C)C(=O)c2ccc(Br)o2)c(=O)[nH]c1=O | inactive
CCOC(=O)[C@H]1[C@H]2COc3ccc(Cl)cc3[C@@H]2N2C(=O)c3cc(C)ccc3NC(=O)[C@@]12C | inactive
CC1(c2ccccc2)NC(=O)N(CC(=O)Nc2cc(Cl)ccc2N2CCOCC2)C1=O (centres undefined) | inactive
COc1ccc2sc(N(CCCN(C)C)C(=O)c3ccc(S(=O)(=O)N(C)C4CCCCC4)cc3)nc2c1 | inactive
COc1ccc(-c2nn(-c3ccccc3)cc2/C=C\C(=O)N2CCOCC2)cc1[N+](=O)[O-] | inactive

Compound | B-score
Cc1ccc(CS(=O)(=O)c2ncc(Cl)c(C(=O)Nc3nnc(C)s3)n2)cc1 | -9.37 (active)
Cc1ccc(N2CC(C(=O)N3CCC4(CC3)CC(=O)c3ccccc3O4)CC2=O)cc1C (centres undefined) | inactive
COCCOC1CCN(C(=O)c2ccc(OC)c(OC3CCN(C(C)C)CC3)c2)CC1 | inactive
CCS(=O)(=O)C1=NSC2=NC(=O)/C(=C\c3ccc(OS(=O)(=O)c4ccccc4)cc3)C(=N)N21 | -7.46 (active)
CC1CCN(CCCNC(=O)CN2C(=O)CSc3ccc(S(=O)(=O)N4CCCCC4)cc32)CC1 | -5.37 (active)
COc1ccc(CC2c3cc(OC)c(OC)cc3CC[N+]2(C)CCC(=O)OCCCCCOC(=O)CC[N+]2(C)CCc3cc(OC)c(OC)cc3C2Cc2ccc(OC)c(OC)c2)cc1OC (centres undefined) | inactive
CCN(CC)CCn1cnc2c1c(=O)[nH]c(=O)n2Cc1ccccc1 | inactive
CCN(CC)Cc1c(C(=O)N/N=C/c2cccc(OCc3ccc(F)cc3)c2)nnn1-c1nonc1N | -5.26 (active)
CCOc1ccc(CCNC(=O)COC(=O)c2c(OC)cccc2OC)cc1OCC | inactive
Nc1nc(NCC(=O)O)nc(N2CCCCCC2)c1[N+](=O)[O-] | inactive
S=C(Nc1cccc(Cl)c1)Nc1ccc2c(c1)OCCO2 | inactive
CC(C)(C)C(=O)/C(C#N)=C/c1ccc(O)cc1 | -5.45 (active)
Cn1c(=N)n(CC(O)c2cccs2)c2ccccc21 (centres undefined) | inactive
CCOc1ccc(CCNC(=O)COC(=O)C2CCN(c3ccc(C(F)(F)F)cn3)CC2)cc1OCC | inactive
CS(=O)(=O)N1CCC(C(=O)N2CCN(c3ccccc3)CC2)CC1 | inactive
C=C(C)CNC(=O)c1ccc(OC2CCN(C(=O)COC)CC2)cc1 | inactive
CC(=O)N1CCN(S(=O)(=O)c2cccc(C(=O)NC3CCC(C)CC3)c2)CC1 (centres undefined) | -4.99 (active)
Cc1ccc(Cc2nnc(SCC(=O)Nc3ccccc3C)[nH]c2=O)cc1 | inactive
COc1ccc(/C=N/NC(=O)c2cc(-c3cccc(C)c3)nc3ccccc23)cc1O | inactive
CCN(Cc1ccccc1)S(=O)(=O)c1cc(C(=O)O)ccc1OC | -5.82 (active)
O=C(OCC(=O)c1c[nH]c2ccccc12)c1cccc(O)c1 | -7.81 (active)
Cc1cc(Nc2ccc(Br)cc2)nc2ccccc12 | inactive
CN1CCN(NC(=O)c2ccc(S(=O)(=O)N3CCCCCC3)cc2)CC1 | inactive
O=C(C1CCN(S(=O)(=O)c2ccc(Br)s2)CC1)N1CCN(c2ccccc2)CC1 | -8.2 (active)
COc1ccc(NC(=O)CN(C)C(=O)Cc2coc3cc(C)c(C)cc23)cc1 | inactive
Cc1cccc(-c2nc3ccc(C(=O)NCCN4CCN(C)CC4)cc3nc2-c2cccc(C)c2)c1 | -5.67 (active)
